# Laboratory results: PubChem BioAssay AID2283109 (EPA ToxCast)
# Several values for one entry are separate records, joined by “and”; a condition that tells them apart may be missing. Identical values can stand only once. Activity calls are given as the source filed them. The calls were made as follows: active = hit-call score of the fitted dose curve at least 0.9, where 1 is the maximum; inactive = score below 0.9.
# Target: human CYP3A5, CYP3A5 (gene 1577) (UniProt P20815)
# Assay: NVS_ADME_hCYP3A5: NovaScreen (NVS) CYP450-related Enzyme Activity (ADME) Assay for human CYP3A5
# Method: NVS_ADME_hCYP3A5 is a biochemical, single-readout assay that uses extracted gene-proteins in a cell-free assay. Measurements were taken 0.5 hour after chemical dosing in a 96-well plate.NVS_ADME_hCYP3A5 is one of one assay component(s) measured or calculated from the NVS_ADME_hCYP3A5 assay. It is designed to make measurements of enzyme activity, a form of enzyme reporter, as detected with fluorescence intensity signals by Fluorescence technology.Data from the assay component NVS_ADME_hCYP3A5 was analyzed into 1 assay endpoint. This assay endpoint, NVS_ADME_hCYP3A5, was analyzed in the positive analysis fitting direction relative to Acetonitrile as the negative control and baseline of activity. Using a type of enzyme reporter, loss-of-signal activity can be used to understand changes in the enzymatic activity as they relate to the gene CYP3A5. Furthermore, this assay endpoint can be referred to as a primary readout, because this assay has produced […] where this one serves a enzymatic activity function. To generalize the intended target to other relatable targets, this assay endpoint is annotated to the cyp intended target family, where the subfamily is xenobiotic metabolism. […]
# human CYP3A5, CYP3A5 (gene 1577), sequence (P20815 whole entry, looked up): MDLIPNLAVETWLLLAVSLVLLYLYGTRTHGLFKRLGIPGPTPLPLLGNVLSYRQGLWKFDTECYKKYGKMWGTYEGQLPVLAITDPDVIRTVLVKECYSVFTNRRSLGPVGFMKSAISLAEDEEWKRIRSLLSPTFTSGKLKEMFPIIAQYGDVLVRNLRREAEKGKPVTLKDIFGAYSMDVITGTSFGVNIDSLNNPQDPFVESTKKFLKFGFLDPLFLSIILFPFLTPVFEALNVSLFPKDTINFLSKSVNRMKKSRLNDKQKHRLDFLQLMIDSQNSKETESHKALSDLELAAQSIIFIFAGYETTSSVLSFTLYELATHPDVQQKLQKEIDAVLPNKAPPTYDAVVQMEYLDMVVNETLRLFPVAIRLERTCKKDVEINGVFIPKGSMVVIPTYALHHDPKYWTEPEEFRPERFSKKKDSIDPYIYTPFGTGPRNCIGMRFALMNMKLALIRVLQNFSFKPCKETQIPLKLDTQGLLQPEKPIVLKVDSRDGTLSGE
structure (smiles),measurement,value
C#C[C@]1(O)CC[C@H]2[C@@H]3CCc4cc(O)ccc4[C@H]3CC[C@@]21C,AC50,1.84 µM (active) and 3.89 µM (active) and 1.71 µM (active)
